The campaign covered roughly 5,500 compounds. About 2,000 (36%) were called active. Not shown: some 18% with an inconclusive outcome. Rule as the data show it: active = normalized growth mostly below about 0.91 (no sharp cut-off); inconclusive = no clear call, values can overlap the other calls; inactive = mostly above about 0.92. The list shows a part of the results.
Assay: chemical genetic growth profiling, strain panel (AID 1159580);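 also: tested at 20 µM; growth read once vehicle control cultures reached saturation at 30 °C; 1 = growth at the plate median or of vehicle wells; lower values mean less growth of the strain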
Settings: S. cerevisiae deletion strains, growth OD
[1] = locus YAL040C, strain CLN3, stronger effect = lower value
[2] = locus YCL061C, strain MRC1 (second series), stronger effect = lower value
[3] = locus YDR363W, strain ESC2, stronger effect = lower value
[4] = locus YER002W, strain NOP16, stronger effect = lower value
[5] = locus YNL175C, strain NOP13, stronger effect = lower value
[6] = locus YNL197C, strain WHI3, stronger effect = lower value
[7] = locus YNL224C, strain SQS1, stronger effect = lower value
[8] = locus YOR083W, strain WHI5 (second series), stronger effect = lower value

Measured: normalized growth

CC(C)C[C@H](N)CSSC[C@@H](N)CC(C)C
inactive: [1] 0.965 | [2] 1.01 | [3] 1 | [4] 1.02 | locus YJR075W, strain HOC1, stronger effect = lower value 1 | locus YMR307W, strain GAS1, stronger effect = lower value 1.01 | locus YNL128W, strain TEP1, stronger effect = lower value 1.01 | [5] 1.01 | [6] 1.01 | [7] 1 | [8] 1.03 | locus YPL241C, strain CIN2, stronger effect = lower value 1.01

c1ccc(-c2nnc(-c3ccccn3)nc2-c2ccccc2)cc1
active: locus YAR019C, strain CDC15, stronger effect = lower value 0.857 | locus YDL132W, strain cdc53, stronger effect = lower value 0.856 | locus YDR052C, strain DBF4, stronger effect = lower value 0.908 | locus YDR054C, strain cdc34, stronger effect = lower value 0.845 | locus YFL009W, strain cdc4, stronger effect = lower value 0.812 | locus YFL029C, strain CAK1, stronger effect = lower value 0.806 | locus YFR028C, strain CDC14, stronger effect = lower value 0.871 | locus YGR092W, strain DBF2, stronger effect = lower value 0.473 | locus YHR030C, strain SLT2, stronger effect = lower value 0.531 | locus YHR079C, strain IRE1, stronger effect = lower value 0.487 | locus YJL095W, strain BCK1, stronger effect = lower value 0.47 | locus YJR016C, strain ILV3, stronger effect = lower value 0.83 | locus YKL048C, strain ELM1, stronger effect = lower value 0.683 | locus YKL101W, strain HSL1, stronger effect = lower value 0.716 | locus YKL193C, strain SDS22, stronger effect = lower value 0.867 | locus YKL203C, strain TOR2, stronger effect = lower value 0.652 | locus YLR113W, strain HOG1, stronger effect = lower value 0.581 | locus YLR133W, strain CKI1, stronger effect = lower value 0.676 | locus YLR403W, strain SFP1, stronger effect = lower value 0.631 | locus YMR205C, strain PFK2 (second series), stronger effect = lower value 0.734 | locus YMR277W, strain FCP1, stronger effect = lower value 0.871 | locus YNL207W, strain RIO2, stronger effect = lower value 0.813 | locus YNL307C, strain MCK1 (second series), stronger effect = lower value 0.623 | locus YOL078W, strain AVO1, stronger effect = lower value 0.859 | locus YOR061W, strain CKA2, stronger effect = lower value 0.662 | locus YOR119C, strain RIO1, stronger effect = lower value 0.57 | locus YPL204W, strain HRR25, stronger effect = lower value 0.661 | locus YPL256C, strain CLN2, stronger effect = lower value 0.545 | strain NNK1, stronger effect = lower value 0.814 | strain TSCII, stronger effect = lower value 0.842
inactive: locus YBL105C, strain PKC1, stronger effect = lower value 0.945 | locus YBR135W, strain CKS1, stronger effect = lower value 0.937 | locus YBR136W, strain MEC1, stronger effect = lower value 0.904 | locus YBR160W, strain CDC28, stronger effect = lower value 0.944 | locus YDL017W, strain CDC7, stronger effect = lower value 0.946 | locus YDL028C, strain MPS1, stronger effect = lower value 0.896 | locus YDL101C, strain DUN1, stronger effect = lower value 0.957 | locus YDL108W, strain KIN28, stronger effect = lower value 0.917 | locus YDL214C, strain PRR2, stronger effect = lower value 0.814 | locus YDR226W, strain ADK1, stronger effect = lower value 0.924 | locus YDR477W, strain SNF1, stronger effect = lower value 0.748 | locus YER123W, strain YCK3, stronger effect = lower value 0.704 | locus YER133W, strain GLC7, stronger effect = lower value 0.783 | locus YFR003C, strain YPI1, stronger effect = lower value 0.943 | locus YFR019W, strain FAB1, stronger effect = lower value 0.796 | locus YGR040W, strain KSS1, stronger effect = lower value 0.748 | locus YGR052W, strain FMP48, stronger effect = lower value 0.641 | locus YHR082C, strain KSP1, stronger effect = lower value 0.655 | locus YHR205W, strain SCH9, stronger effect = lower value 0.689 | locus YIL147C, strain SLN1, stronger effect = lower value 0.893 | locus YJL128C, strain PBS2, stronger effect = lower value 0.871 | locus YJL157C, strain FAR1, stronger effect = lower value 0.74 | locus YJR066W, strain TOR1 (second series), stronger effect = lower value 0.663 | locus YJR066W, strain TOR1, stronger effect = lower value 0.565 | locus YKL067W, strain YNK1, stronger effect = lower value 0.792 | locus YML070W, strain DAK1, stronger effect = lower value 0.78 | locus YMR001C, strain CDC5, stronger effect = lower value 0.903 | locus YNL006W, strain LST8, stronger effect = lower value 0.932 | locus YNL020C, strain ARK1, stronger effect = lower value 0.746 | locus YNL161W, strain CBK1, stronger effect = lower value 0.938 | locus YNL183C, strain NPR1, stronger effect = lower value 0.655 | locus YNL222W, strain SSU72, stronger effect = lower value 0.914 | locus YOL136C, strain PFK27, stronger effect = lower value 0.861 | locus YOR231W, strain MKK1, stronger effect = lower value 0.631 | locus YOR329C, strain SCD5, stronger effect = lower value 0.921 | locus YPL031C, strain PHO85, stronger effect = lower value 0.774 | locus YPL153C, strain RAD53, stronger effect = lower value 0.695 | locus YPL209C, strain IPL1, stronger effect = lower value 0.931 | locus YPR025C, strain CCL1, stronger effect = lower value 0.927 | locus YPR106W, strain ISR1, stronger effect = lower value 0.919 | locus YPR111W, strain DBF20, stronger effect = lower value 0.885

c1ccc(-c2ccccn2)nc1
inactive: [1] 0.974 | [2] 0.975 | [3] 1.02 | [4] 0.966 | locus YGR078C, strain PAC10, stronger effect = lower value 0.977 | locus YMR263W, strain SAP30, stronger effect = lower value 1 | locus YNL153C, strain GIM3, stronger effect = lower value 0.942 | [5] 0.987 | [6] 0.95 | [7] 0.991 | locus YNL322C, strain KRE1, stronger effect = lower value 1.03 | [8] 0.972

Source: PubChem BioAssay AID1159580 (chemical genetic matrix, 2015)
